Inhibition data for 19 molecules are collected here from PubChem BioAssay.

Assay [1] can be described thus: NFkB reporter suppression in cystic fibrosis bronchial cells – cell-based, uHTS hits, panel, cytotoxicity readout, dose response (AID 624344). The conditions noted are these: CF bronchial epithelial cells, PAF-induced NFkB reporter inhibition, with PAF, run 1; at 79 µM (top of the series) unless noted.
Assay in assay [2]: as above
The note with it: CF bronchial epithelial cells, PAF-induced NFkB reporter inhibition, with PAF, run 2; at 79 µM (top of the series) unless noted.

In general, inhibition refers to the drop in the measured response relative to a control, in per cent. Take `C/C(=N\Nc1cc(N2CCOCC2)ncn1)c1cccc([N+](=O)[O-])c1`: the values for the inhibition in assay [1] and in assay [2] were 115% and 95.3%, respectively.
For `COc1ccc(-c2csc(NC3OC(=O)c4c3ccc(OC)c4OC)n2)cc1OC` (stereo not drawn) the same measures were 109% and 100%.
For `CCOc1ccc(C(C(=O)NCC2CCCO2)N(Cc2cccs2)C(=O)c2snc(C(N)=O)c2N)cc1` (stereo not drawn) the same measures were 99.5% and 92.5%.
For `Nc1ncnc(N2CCc3ccccc32)c1[N+](=O)[O-]` the same measures were 115% and 103%.
Regarding `O=C(Nc1cccc(-c2cnc3ccccc3n2)c1)c1cccc(NC(=O)c2ccco2)c1`, the inhibition came out at 98.6% in assay [1] and 96.6% in assay [2].
Turning to `COc1ccc2cc3c(N)nn(C(=O)c4ccccc4[N+](=O)[O-])c3nc2c1`, the inhibition worked out at 101% in assay [1] and 111% in assay [2].
As to `CC1CCN(Cc2c(C(=O)N/N=C/c3ccc(C(C)(C)C)cc3)nnn2-c2nonc2N)CC1`, the inhibition in assay [1] was 98.1%; in assay [2], 108%.
For `CN(C)CCCN(C(=O)CCOc1ccccc1)c1nc2ccc(F)cc2s1` the same measures were 101% and 105%.
In the case of `CC(C)n1c(SCc2ccccc2F)nc2c1c(=O)n(C)c(=O)n2C`, the values for the inhibition in assay [1] and in assay [2] were 96% and 95.1%, respectively.
For `O=C(COC(=O)c1c2c(nc3ccccc13)CCN(Cc1ccccc1)C2)Nc1c(F)cccc1F` the same measures were 79.5% and 74%.
Regarding `CC1C(c2ccccc2)OCCN1C(=S)Nc1ccc(S(=O)(=O)N2CCCCC2)cc1` (stereo not drawn), the figures for the inhibition in assay [1] and in assay [2] were 100% and 106%, respectively.
For `NC(N)=NN=C(c1ccc(F)cc1)c1ccc(C(F)(F)F)cc1` the same measures were 108% and 117%.
Turning to `CN(C)CCCN(C(=O)CCOc1ccccc1)c1nc2c(F)cccc2s1`, the inhibition came out at 99.3% in assay [1] and 99.1% in assay [2].
For `O=C(Nc1cccnc1)c1sc2cccc(F)c2c1Cl` the same measures were 76.8% and 92.7%.
For `Nc1nccc(SCc2ccc(Cl)cc2Cl)n1` the same measures were 72.7% and 74.1%.
For `C=C1C(=O)C2=CC1CCC(=O)C1(C)CCC(OC(C)=O)C(C)(C)C1CC2O` (stereo not drawn) the same measures were 94.6% and 107%.
With `COc1cccc(N2CCN(c3c(C#N)c(C(F)(F)F)nn3C)CC2)c1`, the inhibition in assay [1] was 111%; in assay [2], 94.2%.
Take `COc1cccc(-c2ccc3ncnc(NCc4cccnc4)c3c2)c1`: the values for the inhibition in assay [1] and in assay [2] were 103% and 100%, respectively.
For `Cc1ccnc(NC(=O)CSc2cc(=O)n(C)c3ccccc23)c1` the same measures were 103% and 110%.
